Measurements reported in PubChem BioAssay AID1578 (Sanford-Burnham Center for Chemical Genomics, 2009).
The whole screen tested about 290,000 compounds, of which about 3,000 (1%) were called active. The full list was thinned out, with actives kept by preference. A number with no mark means an inactive call. Rule as the data show it: active = inhibition mostly above about 36% (no sharp cut-off); inactive = mostly below about 34%.

experiment: NOD1 signaling inhibitors, primary screen, cell-based, luminescence, uHTS (AID 1578); conditions: NOD1-driven NF-kB luciferase reporter cells, at 4 µM, hits give high values;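 also: HEK-293T reporter cells stimulated with the NOD1 agonist gamma-tri-DAP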

Compound | inhibition
CCCSC(=S)c1c(C)[nH]n(-c2ccccc2)c1=O | 50.5% (active)
CC(C)(C)OC(=O)N1CCC(CC2CC(c3cccc(Br)c3)=NO2)(C(=O)O)CC1 (stereo not drawn) | -12.7%
COC(=O)C(C)n1cnc2c(nnn2-c2ccccc2)c1=O (stereo not drawn) | -9.8%
COc1ccc(Cn2cccc(NC(=O)Nc3ccc(F)cc3)c2=O)cc1 | 37.8%
O=C(Nc1nc2cc3c(cc2s1)OCCO3)c1cccc(S(=O)(=O)N2CCOCC2)c1 | 5.8%
COC(=O)c1ccc(/C=N/NC(=O)c2ccc3nc[nH]c3c2)cc1 | -10.6%
CC(C1CC1)N(Cc1ccccc1)C(=S)Nc1ccccc1Cl (stereo not drawn) | -9.7%
CCSc1nsc(NC(=O)Nc2cccc(OC)c2)n1 | 52.2%
CC(C)(C)C(=O)NC1=NN(c2c(Cl)cc(Cl)cc2Cl)C(=O)C1 | -19.7%
COc1ccc2cc(C#N)c(Cl)nc2c1 | -29.7%
CCN(CC)c1c([N+](=O)[O-])c(=O)n(CC)c2ccccc12 | -5.5%
Cc1ccc(S(=O)(=O)Oc2ccc(/C=C(/NC(=O)c3ccccc3)C(=O)NCCCC(=O)O)cc2)cc1 | -18.3%
CCOC(=O)Cn1cncc1-c1ccc([N+](=O)[O-])cc1 | 10.5%
CC(C)c1ccc(NC2CCCN(C(=O)c3ccc(N4CCOCC4)cc3)C2)cc1 (stereo not drawn) | -4%
COC(=O)Nc1ccc(N2CCOCC2)c(S(=O)(=O)N2CCOCC2)c1 | -18%
Cc1cccc(Cn2nnc3c2C(=O)c2ccccc2C3=O)c1 | 68.5% (active)
O=C(CSCc1ccccc1)NNc1c(F)c(F)cc(F)c1F | 34.4% (active)
Nc1nonc1-n1nnc(C(=O)N/N=C/c2ccccn2)c1CNc1ccccc1 | -11.6%
CC1=C(C(=O)OCc2ccccc2)C(c2cccc(Cl)c2Cl)NC(=O)N1CCCCCC(=O)O (stereo not drawn) | 8.9%
CCC(CC)=NNC(=O)c1ccccc1OCc1ccc(F)cc1 | -13.1%
CC1CN(C(=O)COC(=O)c2cc(Cl)ccc2[N+](=O)[O-])CC(C)O1 (stereo not drawn) | -25.3%

Compound | inhibition
COc1ccc(N2CCN(C(=O)CSc3nnc4c(C)cc5ccccc5n34)CC2)cc1 | -15.6%
Oc1ccc2ccccc2c1/C=N/c1nccs1 | -6%
Cn1c(CNC(=O)CCNC(=O)c2cccc(F)c2)cc(=O)n(C)c1=O | -2.9%
Cc1cc(S(=O)(=O)Nc2ccc3cn[nH]c3c2)c(C)cc1Cl | -20.3%
Cc1ccc(-n2nc(-c3ccccc3)cc2Nc2ccccc2N)cc1 | -9.6%
CCC(C)NC(=O)C(Cc1ccccc1)n1cccc1 (stereo not drawn) | -8%
Cc1ccccc1NC(=O)COC(=O)c1cccnc1 | -22.1%
CCN1CNC(=S)N(c2cccc(C)c2)C1 | -5.8%
CC(C)(C)S(=O)(=O)/C(C#N)=N/Nc1ccc(Cl)cc1 | 4.5%
Cc1ccc(S(=O)(=O)CCC(=O)OCC(=O)c2c[nH]c3ccccc23)cc1 | 17.3%
CN(Cc1c(C(=O)N(C)Cc2ccccc2)nc2ccccn12)CC1Cc2ccccc2O1 (stereo not drawn) | 64.7% (active)
CCOC(=O)C1CCN(C(=O)Cn2cccc2C(=O)c2ccccc2)CC1 | -13.4%
Clc1ccc(-n2nnc(-c3nccs3)n2)cc1Cl | 110% (active)
Oc1c(Br)cc(Br)cc1C=Nc1ccc2[nH]ncc2c1 | 8.5%
CCn1cc(CN2CCc3c([nH]c4ccccc34)C2c2ccc(F)c(OC)c2)c(C)n1 (stereo not drawn) | -23.6%
COc1ccc([N+](=O)[O-])c(S(=O)(=O)c2ccc(Cl)cc2)n1 | 79.2% (active)
CCOc1ccc(NC(=O)Nc2cccc(C(=O)O)c2)cc1 | 97.4% (active)
CN(C)c1oc(/C=C/c2cccs2)nc1S(=O)(=O)c1ccccc1 | 32.1%
CSc1cccc(NC(=O)C(=O)NCc2ccccc2)c1 | -4.7%
O=C1N=C2N(CCN3CCCCC3)c3ccccc3N2/C1=C\c1ccc([N+](=O)[O-])o1 | 84.9% (active)
COc1ccc(N(C(=O)Cn2nnc(-c3ccc(F)cc3)n2)C(C)C(=O)NC2CCCC2)cc1OC (stereo not drawn) | 10.1%

Compound | inhibition
Cc1ccc2c(c1)c(N=O)c(O)n2Cc1ccc(Cl)cc1 | 31.7%
CCOC(=O)[C@@H]1[C@H]2COc3ccc(Br)cc3[C@H]2N2C(=O)N(c3ccc(C)cc3)C(=O)[C@]12C | -18.3%
Cc1cccc(-n2ncc3c(N(C)C4CCCCC4)ncnc32)c1 | 27.6%
COc1cc(-c2nc(-c3ccccn3)no2)cc(OC)c1OC | -30.9%
Cc1c(C(=O)Nc2ccc3c(c2)OCO3)sc2nc(-c3ccccc3)cn12 | -35.7%
CC(=O)N1c2ccc(S(=O)(=O)N3CCC(C(=O)Nc4cccc(C)c4)CC3)cc2CC1C (stereo not drawn) | -24.4%
O=S(=O)(/N=C(/Nc1ccccn1)c1ccccc1)c1ccccc1 | 5.7%
CC(C)Sc1nnc(NC(=O)C2CC2)s1 | 37.9% (active)
CCN1CCN(S(=O)(=O)c2cc(OCC(=O)NC3CCCCC3)c(C)cc2Cl)CC1 | 26.3%
CC(C1CC1)N(Cc1ccccc1)C(=O)NC(=O)c1ccc(F)cc1 (stereo not drawn) | -23.2%
O=C(C1=NN[C@@H]2C(=O)N(c3cccc(F)c3)C(=O)[C@H]12)c1ccc2ccccc2n1 | -47%
O=C(O)c1cccc(NS(=O)(=O)c2cc(S(=O)(=O)c3ccc(Cl)cc3)ccc2Cl)c1 | 0.3%
NC(=O)c1nnn(-c2ccccc2)c1N | -28.7%
COCCn1c(=S)[nH]c2cc(C(=O)N3CCN(Cc4ccc5c(c4)OCO5)CC3)ccc2c1=O | -2.2%
Cc1nc(-c2nc(-c3c(C(=O)NN)noc3C)cs2)cs1 | -35.9%
NNC(=O)Cn1c(-c2ccccn2)nc2ccccc21 | -10.4%
CC(=O)c1c(O)c2ccccc2n(C)c1=O | -26%
CC(=O)/C(N=Nc1cccc(C(F)(F)F)c1)=C(\C)O | -26.4%
O=C(Nc1cccnc1)OC1CCCC1 | -40.3%
COc1ccccc1-c1cc(C(=O)N/N=C/c2sccc2C)c2ccccc2n1 | -11.4%
C/C(=C\c1ccccc1)C(=O)Nc1cc(C)on1 | -6.1%
